To fix the notation:
T1: UNK ZnF1-3 (human, UniProt Q9C0B0 31-174)
T1 sequence: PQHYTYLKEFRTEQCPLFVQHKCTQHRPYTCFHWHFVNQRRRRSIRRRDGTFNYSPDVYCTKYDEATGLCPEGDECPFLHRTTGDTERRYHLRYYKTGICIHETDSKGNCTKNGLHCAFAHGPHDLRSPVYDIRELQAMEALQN

B1: chr1:241675328:241675329:-_ENSG00000091483_ENST00000366560|hu_mus|FALSE|FALSE (ssRNA)
RNA: GGGAGUUCUACAGUCCGACGAUCGCUUUUGUUAACAUGAUCAUUGGGGUGCACAGGCUUCUUGCUGCCAAGUUCACCUCCUAACAUUUCAAUUGCUCUGUUGCUAAUGACUUCAUUUACAUUCAUGUUUGUCUGGGUUCCUGACAACAGAGGAUUGAGCAUCA
B2: chr17:45747064:45747065:+_ENSG00000108424_ENST00000290158|hu_hu|hu_hu_hu_mus_True|38_108 (ssRNA)
RNA: GGGAGUUCUACAGUCCGACGAUCGCCUACAGUCCAUGCUGUUGUGUCUCGAACAACUACACUGGGGUCUUUCAUUAGUUCUAUUAGGGUGGGCAUAGCCUGUAUAACUAAUGGUUUCAGUUGAUUAGGCUCUGGUCCUUCCAACAACAGAGGAUUGAGCAUCA
B3: chr18:10010020:10010021:-_ENSMUSG00000047879_ENSMUST00000092096|mus_hu|FALSE|FALSE (ssRNA)
RNA: GGGAGUUCUACAGUCCGACGAUCCUCGGCAAACUGUGGGAAAGCCAUGUGCAAAAACUGCAGUAGAAUAAUAGGUGGAAUACUGGAAGAAGUUUUAUCCAUGGAAUCAAACAAAUCUCUAAGGGCUGCAGUAAUAUACUGCGCCAACAGAGGAUUGAGCAUCA
B4: chr7:149068622:149068623:-_ENSMUSG00000025139_ENSMUST00000001950|mus_hu|mus_mus_mus_hu_False|68_98 (ssRNA)
RNA: GGGAGUUCUACAGUCCGACGAUCGUGAGGCCUCUGAGUGAGGUUCCUGGUCUGUCCUGGGUUAGAGCUGCUGGUAACACGGAACAUACCAUCUAGAACGUUCCAGUCCCGCCUGACACCUUCAUUCCCAAUGGAGAAGAAAUCCAACAGAGGAUUGAGCAUCA
B5: chr7:141445308:141445309:+_ENSG00000106028_ENST00000265304|hu_hu|hu_hu_hu_mus_False|48_68 (ssRNA)
RNA: GGGAGUUCUACAGUCCGACGAUCUAUGAUUGUUGUUGCUUGCCGCCUCACAUUGUUUUUAUCCAUGUAUUCACCAUAGUCCACUUUCCCUUCCAAAAAUAUACGAGCCCCCUUUUUCACAUACUGAUAUGCCACAUCUCUGAGCAACAGAGGAUUGAGCAUCA
B6: 120768192_120770490_416_CDS_ENSMUSG00000043207_ENSMUST00000058754|mouse|control|control (ssRNA)
RNA: GGGAGUUCUACAGUCCGACGAUCGCUGAAGGUACUUUUAUCCAGUUGAUACAAUCGAGAUUUCUCAAACGUGUCCGAAUCCAUGAUCUGUUCUAACUCUGCUGGUACGCGAGUCGUCGUUUUGUAUAUCCUUCUCUGCCGCUGCAACAGAGGAUUGAGCAUCA
B7: chr1:60041781:60041782:+_ENSMUSG00000041040_ENSMUST00000036540|mus_hu|mus_mus_mus_hu_False|18_88 (ssRNA)
RNA: GGGAGUUCUACAGUCCGACGAUCAAGUUUACAAUAGUAAAGUAAAUCAAAUUUAGUCAAAUUUUCUUUUAUUUUCCUUCACAAAAGAAAAUCUUUAUAACCCAGUCCUAGUCUUGGCAGAGAAAGCAGCUAUAAAUUCUGACUCAACAGAGGAUUGAGCAUCA
B8: chr15:76909541:76909542:-_ENSMUSG00000033565_ENSMUST00000166610|perfect_dup|motif|central (ssRNA)
RNA: GGGAGUUCUACAGUCCGACGAUCAACAUGAUCAAUAAUUUAUACACAUGGAGAGUAAUACAAAAAAAUAAGGAAUAAAAGCGGAAGAUCUAACUACUCCGACCUUCACAAUUCCAGCUACUUGAUAAUAAUAGGAGUAACCCACAACAGAGGAUUGAGCAUCA
B9: chr20:57570089:57570090:+_ENSG00000101158_ENST00000344018|hu_mus|FALSE|FALSE (ssRNA)
RNA: GGGAGUUCUACAGUCCGACGAUCACUCCCACACACACACAUACAACUCAACAUUACUCUUGGAAACUUAAAGUAACUGACCAUCUGGGUCAUAGGAAGGAAACUUACAUAAACCCUUCAUGAAGUGUCCCAGCUGCUAGAUUCCAACAGAGGAUUGAGCAUCA
B10: chr1:163117127:163117128:-_ENSG00000143248_ENST00000313961|hu_mus|hu_hu_hu_mus_False|48_78 (ssRNA)
RNA: GGGAGUUCUACAGUCCGACGAUCUGCUACAAAGGAUGUAACUCAACUCACAGGGCAUGAUUUCAUAGCCUGACCAGAUGACUACUUGAUUAACUCCUUAUAAAAUUCAGAGCGCACAAAGCGGGGCAGAGAAUCCUUCUCCAUCAACAGAGGAUUGAGCAUCA
B11: chr1:163117127:163117128:-_ENSG00000143248_ENST00000313961|hu_mus|hu_hu_hu_mus_False|18_78 (ssRNA)
RNA: B10 RNA with A92G, G123A
B12: chr15:76909541:76909542:-_ENSMUSG00000033565_ENSMUST00000166610|perfect_dup|FALSE|FALSE (ssRNA)
RNA: B8 RNA with G82U, G83A
B13: 168352429_168352549_4431_CDS_ENSG00000130396_ENST00000400822|human|control|control (ssRNA)
RNA: GGGAGUUCUACAGUCCGACGAUCAAUGUACUGCAAGUCUCUGCGCUCGAUCGUGCGGGGCUGCUGCUGAGGCUGCAGCUCCCGAAUGACUGUUUCCUGUGGCCGCUGGAGUGUGGAAGGCUUUUCGGGCUUCAUCUGCUGUGCCAACAGAGGAUUGAGCAUCA
B14: chr2:201681052:201681053:+_ENSG00000082153_ENST00000409600|hu_hu|FALSE|FALSE (ssRNA)
RNA: GGGAGUUCUACAGUCCGACGAUCUUUUACUUCAUCUUCAAAACCUUUCUCCAGGUAUUUGUAGCGCCUGAUUAACUUGUUAAAAACCUGAGCAAAUGCUUGCAUGGUCUCUAGAUCUUCUUGGGCUGCAAACACGCAGACAUCCAACAGAGGAUUGAGCAUCA

Substitutions are numbered along the chain they refer to. Over roughly 24,000 sequences, “enrichment r” has its median near 0.99; the highest 2% begin near 3.7. For the sample, the highest values were picked, then their nearest neighbours and some sequences at random.

The target of this assay is T1, UNK ZnF1-3. The assay is described as follows: nsRBNS (natural sequence RNA bind-n-seq); RBNS binding buffer (assumed for nsRBNS): 25 mM Tris pH 7.5, 150 mM KCl, 3 mM MgCl2, 0.01% Triton X-100, 500 ug/ml BSA, 20 U/ml SUPERase-In, 4 C; UNK is unkempt and MSI1 is Musashi-1; names of the RNAs are library labels; protein concentration not given here; high values mean tight binding.
For B1, the binding signal is 0.274 enrichment R.

With B2, the binding signal was found to be 0.577 enrichment R.

Take B3: the binding signal is 1.59 enrichment R.

With B4, the binding signal amounted to 0.742 enrichment R.

Consider B5, for which the binding signal came to 0.799 enrichment R.

Consider B6, for which the binding signal came out at 0.656 enrichment R.

On to B7, for which the binding signal was 0.9 enrichment R.

B8 gave a binding signal of 8.91 enrichment R.

The molecule B9 had a binding signal of 1.41 enrichment R.

For B10, the binding signal worked out at 1.08 enrichment R.

Consider B11, for which the binding signal stood at 0.919 enrichment R.

As for B12, the binding signal is 6.42 enrichment R.

B13 gave a binding signal of 0.667 enrichment R.

B14 came in with a binding signal of 0.452 enrichment R.

(Values after article PMC12136788.)
